Results as given in PubChem BioAssay (NCATS).
Where “and” joins values, the source holds several entries; their conditions need not be identical. Equal values may be shown once. Results filed as inconclusive are left out. Calls of active or inactive are those of the source. Calls come from the whole dose curve; as a rule, active = well fitted curve in the direction sought with a large enough effect; inconclusive = small, poorly fitted or top-dose-only effect, or another doubt; inactive = no such curve, though single readings can be large; an effect the other way counts as inactive or inconclusive.

Columns and labels:
[1] = target: Cellular tumor antigen p53 (Homo sapiens) (UniProt P04637); assay: Primary qHTS for small molecule compounds that upregulate eGFP-tagged delta133p53alpha (in N-terminal) cells. (AID 2060322); settings: NCI-H358 eGFP-delta133p53alpha fluorescence, 24 h; activation: stronger effect = higher value; note: nearly all actives have a fitted effect of over 75% in size; note: potency is the fitted concentration of half-maximal effect;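 for activation: cells pre-induced with doxycycline then dosed without doxycycline; 0% = DMSO vehicle and 100% = reference activator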
Sequence of Cellular tumor antigen p53 (Homo sapiens) (P04637 whole entry, looked up): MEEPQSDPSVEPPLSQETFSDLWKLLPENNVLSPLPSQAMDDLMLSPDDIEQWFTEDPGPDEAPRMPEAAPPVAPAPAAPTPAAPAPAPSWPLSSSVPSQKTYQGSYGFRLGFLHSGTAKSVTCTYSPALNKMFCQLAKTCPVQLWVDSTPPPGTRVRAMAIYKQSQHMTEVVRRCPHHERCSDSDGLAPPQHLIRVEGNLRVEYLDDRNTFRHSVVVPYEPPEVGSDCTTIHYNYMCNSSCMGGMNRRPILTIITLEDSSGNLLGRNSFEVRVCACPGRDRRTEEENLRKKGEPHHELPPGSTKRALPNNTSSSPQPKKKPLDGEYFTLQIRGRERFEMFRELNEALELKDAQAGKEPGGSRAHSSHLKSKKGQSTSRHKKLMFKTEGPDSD
How it was run: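 NCI-H358 cells pre-induced 24 h with 10 ng/ml doxycycline for eGFP-delta133p53alpha, plated dox-free and exposed 24 h at 37C to titrated compounds. Fixed, Hoechst-stained; gated GFP peak intensity by laser scanning cytometry, normalized to DMSO (0%) and 57.5 uM 5-azacytidine (100%).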

[2] = target: Aldehyde dehydrogenase, mitochondrial (Homo sapiens) (UniProt P05091); assay: qHTS for Inhibitors of the Aldehyde Dehydrogenase Family (ALDH2) Primary screen (AID 2061308); settings: ALDH2 enzyme inhibition qHTS, 1536-well; series mostly up to 56 µM;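 note: plate controls were vehicle for no effect and reference inhibitor for full effect; nearly all actives have a fitted effect of over 55% in size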
[3] = target: Retinaldehyde dehydrogenase 3 (Homo sapiens) (UniProt P47895); assay: qHTS for Inhibitors of the Aldehyde Dehydrogenase Family (ALDH1A3) Validation screen (AID 2061312); settings: ALDH1A3 enzyme inhibition qHTS validation, fluorescence; series mostly up to 84.7 µM; note: nearly all actives have a fitted effect of over 45% in size; note: potency is the fitted concentration of half-maximal effect
[4] = target: Retinaldehyde dehydrogenase 3 (Homo sapiens) (UniProt P47895); assay: qHTS for Inhibitors of the Aldehyde Dehydrogenase Family (ALDH1A3) Primary screen (AID 2061315); settings: ALDH inhibition qHTS; series mostly up to 56 µM;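 note: plate controls were DMSO vehicle for no effect and reference inhibitor for full effect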

CC(C)NCC(C(=O)N1CCN(c2ncnc3c2C(C)CC3O)CC1)c1ccc(Cl)cc1 (centres undefined)
inactive: activation [1] 0.955% | Potency [2] | Potency [3] | Potency [4]

COc1ccc(C#Cc2ccc(C(=O)N3CCC[C@@H](CO)C3)cc2)cc1
inactive: activation [1] -13.8% | Potency [2] | Potency [3] | Potency [4]

CS(=O)(=O)Nc1ccc2oc3c(OC(F)F)ccc(C(=O)Nc4c(Cl)cncc4Cl)c3c2c1
inactive: activation [1] 22% | Potency [2] | Potency [3] | Potency [4]

C[C@@H](NC(=O)c1cc(C(=O)N[C@@H](Cc2ccccc2)[C@H](O)CNC2CC2)cc(N(C)S(C)(=O)=O)c1)c1ccccc1
inactive: activation [1] -12.4% | Potency [2] | Potency [3] | Potency [4]

COc1ccc2[nH]c3c(-c4cccc5ccccc45)nccc3c2c1
active: Potency [1] 26.9 µM
inactive: Potency [2] | Potency [3] | Potency [4]

CNC(=O)O[C@H]1COc2ccc(N3CCN(C4COC4)CC3)cc2[C@@H]1NC(=O)c1ccc(F)cc1
inactive: activation [1] -1.43% | Potency [2] | Potency [3] | Potency [4]

CS(=O)(=O)NCC1CCC(Nc2nc3c(s2)CCSc2ccccc2-3)CC1 (centres undefined)
inactive: activation [1] -6.21% | Potency [2] | Potency [3] | Potency [4]

OC1(CN2CCC(COc3noc4cccc(O[C@@H]5CCOC5)c34)CC2)CCOCC1
inactive: activation [1] 3.82% | Potency [2] | Potency [3] | Potency [4]

Cc1ccc(-c2c(-c3nn(C)c4ncnc(N5CC[C@H](N6CCCCC6)C5)c34)cnn2C)cc1
inactive: activation [1] 0.477% | Potency [2] | Potency [3] | Potency [4]

CC1(C)CCC(C)(C)c2cc(C3(c4ccc(C(=O)O)cc4)OCCO3)ccc21
inactive: activation [1] 2.39% | Potency [2] | Potency [3] | Potency [4]

Cc1cc(C(=O)N2CCCCc3ccccc32)ccc1CNC(=O)N1CCC[C@H]1C(=O)N(C)C
inactive: activation [1] 4.3% | Potency [2] | Potency [3] | Potency [4]

CC(=O)Nc1cccc(Nc2ncnc(N3CCC(OCc4ccc(OC(F)(F)F)cc4)CC3)n2)c1C
inactive: activation [1] -6.21% | Potency [2] | Potency [3] | Potency [4]

O=C(NCCCN1CCOCC1)c1cnn2c(-c3ccccc3)cc(-c3ccccc3)nc12
inactive: activation [1] -6.68% | Potency [2] | Potency [3] | Potency [4]

Cc1ccccc1NC(=O)Nc1ccc(CN2C(=O)N([C@@H](CC(C)C)C(=O)N[C@@H](CC(=O)O)c3ccccc3)C(=O)C2(C)C)cc1
inactive: activation [1] -2.86% | Potency [2] | Potency [3] | Potency [4]

O=c1[nH]cnc2c1ncn2[C@@H]1O[C@H](CO)[C@@H](O)[C@H]1O
inactive: activation [1] -11.7% and 6.21% | Potency [2] | Potency [3] | Potency [4]

CCCCc1c(-c2ccc(OC)cc2)[nH]c2nccnc12
inactive: activation [1] 5.25% | Potency [2] | Potency [3] | Potency [4]

C[C@@H]1O[C@@H](O[C@H]2[C@H](Oc3cc(O)c(C(=O)CCc4ccc(O)cc4)c(O)c3)O[C@H](CO)[C@@H](O)[C@@H]2O)[C@H](O)[C@H](O)[C@H]1O
inactive: activation [1] -10.5% | Potency [2] | Potency [3] | Potency [4]

CC(C)[C@@H](c1ccc(C(F)(F)F)cc1CN(Cc1cc(C(F)(F)F)cc(C(F)(F)F)c1)c1nnn(C)n1)N1CCC(C(=O)O)CC1
inactive: activation [1] 6.68% | Potency [2] | Potency [3] | Potency [4]

Cc1ccnc(NC(=O)C(C)c2cccc(C(=O)c3ccccc3)c2)c1 (centres undefined)
inactive: activation [1] -19.6% | Potency [2] | Potency [3] | Potency [4]

O=C(c1ccccn1)c1cnn2c(-c3ccncc3)ccnc12
inactive: activation [1] -7.16% | Potency [2] | Potency [3] | Potency [4]

COc1ccncc1C(=O)NC(=O)Nc1ccc(-c2ccccc2)c(C(F)(F)F)c1
inactive: activation [1] -0.477% | Potency [2] | Potency [3] | Potency [4]

O=C1CSc2ccccc2N1Cc1cccc(C(F)(F)F)c1
inactive: activation [1] 3.34% | Potency [2] | Potency [3] | Potency [4]

C#CCN(Cc1cc2c(=O)n(C)c(CN3CCN(C)CC3)nc2cc1Cl)c1ccc(C(=O)NCc2cccnc2)cc1
inactive: activation [1] 0.955% | Potency [2] | Potency [3] | Potency [4]

CC(C)[C@@H](C)/C=C/[C@@H](C)[C@H]1CC[C@H]2C3=CC=C4C[C@@H](O)CC[C@]4(C)[C@H]3CC[C@]12C
inactive: activation [1] 14.3% | Potency [2] | Potency [3] | Potency [4]

COc1cc(Br)c(S(=O)(=O)Nc2ccc(Cl)c(O[C@@H]3CCN(C)C3)c2)cc1OC
inactive: activation [1] 21.5% | Potency [2] | Potency [3] | Potency [4]

COCc1c(Cl)ccc2c1CC[C@H]2c1ncc[nH]1
inactive: activation [1] 11% | Potency [2] | Potency [3] | Potency [4]

CN1CCN(Cc2ccc(NC(=O)Cc3ccc(Oc4cc(NC(=O)C5CC5)ncn4)cc3)cc2C(F)(F)F)CC1
inactive: Potency [2] | Potency [3] | Potency [4]
active: Potency [1] 6.75 µM

CN(C)CCc1c[nH]c2ccc(C[C@H]3COC(=O)N3)cc12
inactive: activation [1] -0.837% and -21.4% and -11.5% | Potency [2] | Potency [3] | Potency [4]

COCCN1CCC(C(=O)NO)(S(=O)(=O)c2ccc(Oc3ccc(OC(F)(F)F)cc3)cc2)CC1
inactive: activation [1] -13.4% | Potency [2] | Potency [3] | Potency [4]

CC(C)[C@@H]1C(=O)N(S(C)(=O)=O)[C@@H]2CCN(C(=O)/C=C/CN3CCCCC3)[C@H]21
inactive: activation [1] 8.11% | Potency [2] | Potency [3] | Potency [4]

CNC(=O)c1ccc2c(c1)CCO[C@H]2CCN1CCN(c2ccc(C(N)=O)cc2)CC1
inactive: activation [1] 8.11% | Potency [2] | Potency [3] | Potency [4]

CC[C@@H](c1ccc(F)c(F)c1)n1c(C(=O)OC)c(-c2ccno2)[nH]c1=S
inactive: activation [1] -6.68% | Potency [2] | Potency [3] | Potency [4]

CCCNCCOc1ccc(NC(=O)c2c[nH]c3c2C(=O)CCC3)cc1F
inactive: activation [1] -0.955% | Potency [2] | Potency [3] | Potency [4]

CC(C)(C)C(=O)C(Oc1ccc(Cl)cc1)n1ccnc1 (centres undefined)
inactive: activation [1] -37.9% and -2.39% | Potency [2] | Potency [3] | Potency [4]

O=C(O)[C@@H]1C[C@H]2C[C@@H](CCc3nn[nH]n3)CC[C@H]2CN1
inactive: activation [1] 4.77% | Potency [2] | Potency [4]
active: Potency [3] 10 µM

Cc1cc(C)c(-c2csc(NC(=O)c3ccccc3)n2)c(C)c1
inactive: activation [1] 21% | Potency [2] | Potency [3] | Potency [4]

Cc1[nH]c2ccccc2c1CCNC(=O)c1cccs1
inactive: activation [1] -18.1% | Potency [2] | Potency [3] | Potency [4]

Cc1c(OCc2cccc(-c3ccc(C(=O)O)cc3)c2)cc2c(c1C)C(=O)C(C1CCCC1)C2 (centres undefined)
inactive: activation [1] -8.59% | Potency [2] | Potency [3] | Potency [4]

Nc1nc2c(c(N3CCNCC3)n1)CCC1=C2[C@@H]2CCCC[C@@H]2O1
inactive: activation [1] -18.1% | Potency [2] | Potency [3] | Potency [4]

NS(=O)(=O)c1ccc(N2CCN(CC[C@@H]3OCCc4ccccc43)CC2)cc1
inactive: activation [1] 16.7% | Potency [2] | Potency [3] | Potency [4]

Cc1onc(-c2c(Cl)cccc2Cl)c1CC(=O)NCc1ccc(OCC(F)(F)F)nc1
inactive: activation [1] -9.07% | Potency [2] | Potency [3] | Potency [4]

COc1ccccc1N1CCN(CCCCNC(=O)c2ccc(-c3cscn3)cc2)CC1
inactive: activation [1] 4.3% | Potency [2] | Potency [3] | Potency [4]

COc1cccc(C(=O)NCCNc2nc3cc(C)cc(C)c3cc2C#N)c1
inactive: activation [1] -1.91% | Potency [2] | Potency [3] | Potency [4]

CC(=O)O[C@]1(C(C)=O)CC[C@H]2[C@@H]3C[C@H](C)C4=CC(=O)C=C[C@]4(C)[C@@]3(F)[C@@H](O)C[C@@]21C
inactive: activation [1] 1.91% | Potency [2] | Potency [3] | Potency [4]

CC(C)c1ccccc1OC(=O)NCCc1ccc2ccccc2c1
inactive: activation [1] 2.39% | Potency [2] | Potency [3] | Potency [4]

CCC(=O)N1CCOc2c(cc(-c3ccc(OC)c(OC)c3)cc2OC[C@H]2CCCN(C)C2)C1
inactive: activation [1] -0.477% | Potency [2] | Potency [3] | Potency [4]

O=C(C(Cc1cccc(C(F)(F)F)c1)NS(=O)(=O)c1cc(F)c2c(c1)CCNC2)N1CCCC1 (centres undefined)
inactive: activation [1] -13.4% | Potency [2] | Potency [3] | Potency [4]

Cc1nc2ccccc2c(-c2ccc3c4c(ccnc24)CCO3)c1[C@H](OC(C)(C)C)C(=O)O
inactive: activation [1] 0.955% | Potency [2] | Potency [3] | Potency [4]

Nc1ncnc2c1c(-c1ccc(Oc3ccccc3)cc1)nn2[C@@H]1CCCNC1
inactive: activation [1] 20% | Potency [2] | Potency [3] | Potency [4]

CC(C)S(=O)(=O)NC[C@H](C)c1ccc(-c2ccc(CCNS(C)(=O)=O)cc2)cc1
inactive: activation [1] -5.73% | Potency [2] | Potency [3] | Potency [4]

COc1ccc(N2CCOCC2)c2sc(NC(=O)N3CCC(C)(O)CC3)nc12
inactive: activation [1] -5.25% | Potency [2] | Potency [3] | Potency [4]

CCN[C@@H]1C[C@H](N)[C@@H](O[C@H]2OC(CN)=CC[C@H]2N)[C@H](O)[C@H]1O[C@H]1OC[C@](C)(O)[C@H](NC)[C@H]1O
inactive: activation [1] 10.5% and 9.67% | Potency [2] | Potency [3] | Potency [4]

FC(F)(F)c1cc(C(F)(F)F)c2ccc3nc(-c4nnco4)cn3c2n1
inactive: activation [1] 5.73% | Potency [2] | Potency [3] | Potency [4]

CN(C)c1nc(Cc2ccc(NC(=O)c3ccc(C(F)(F)F)cc3)cc2)nc(N(C)C)c1CC(=O)O
inactive: activation [1] -14.6% and -1.43% | Potency [2] | Potency [3] | Potency [4]

O=C1COc2nccc(-c3ccccc3F)c2CN1Cc1cc(C(F)(F)F)cc(C(F)(F)F)c1
inactive: activation [1] -4.77% | Potency [2] | Potency [3] | Potency [4]

Cc1ccc(-n2nc(C(C)(C)C)cc2NC(=O)Nc2cc(COc3cccnc3)[nH]n2)cc1
inactive: activation [1] 6.21% | Potency [2] | Potency [3] | Potency [4]
